Test results from PubChem BioAssay (NCATS).
Inconclusive results are not listed. Entries that show only a call come without a potency. Active and inactive are the calls of the source. Calls follow the shape of the dose curve; as a rule, active = well fitted inhibition curve with a large enough effect; inconclusive = small, poorly fitted or top-dose-only effect; inactive = flat fitted curve, though single readings scatter.

Experiments:
Experiment in all cases: qHTS profiling for inhibitors of Plasmodium falciparum proliferation (AID 504749); also: nearly all actives have a fitted effect of over 60% in size
Conditions in all cases: P. falciparum in erythrocytes, SYBR Green DNA, 72 h; series mostly up to 28.7 µM
CP238 = system: CP238
Method in brief: (§1)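 Quantitative HTS: compounds pinned into medium, infected erythrocytes added (0.3% parasitemia, 2.5% hematocrit), 72 h culture at 37 C under 5% CO2. Saponin/Triton lysis with SYBR Green I, overnight RT, then fluorescence read.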

CP247 = system: CP247
Method in brief: as §1

CP250 = system: CP250
Method in brief: as §1

CP252 = system: CP252
Method in brief: as §1

CP265 = system: CP265
Method in brief: as §1

CP315 = system: CP315
Method in brief: as §1

CP215 = system: CP215
Method in brief: as §1

CP217 = system: CP217
Method in brief: as §1

CP237 = system: CP237
Method in brief: as §1

CP256 = system: CP256
Method in brief: as §1

CP260 = system: CP260
Method in brief: as §1

CP262 = system: CP262
Method in brief: as §1

CP266 = system: CP266
Method in brief: as §1

CP268 = system: CP268
Method in brief: as §1

CP269 = system: CP269
Method in brief: as §1

CP286 = system: CP286
Method in brief: as §1

CP291 = system: CP291
Method in brief: as §1

CP297 = system: CP297
Method in brief: as §1

CP305 = system: CP305
Method in brief: as §1

CP325 = system: CP325
Method in brief: as §1
Potency is read from the fitted curve at half-maximal effect.

Compound	outcome (CP238)	Potency (CP247)	outcome (CP250)	outcome (CP252)	Potency (CP265)	outcome (CP315)	Potency (CP215)	Potency (CP217)	Potency (CP237)	outcome (CP256)	outcome (CP260)	outcome (CP262)	outcome (CP266)	outcome (CP268)	outcome (CP269)	outcome (CP286)	outcome (CP291)	Potency (CP297)	Potency (CP305)	outcome (CP325)
CC(=O)O[C@]1(C(C)=O)CC[C@H]2[C@@H]3C=C(Cl)C4=CC(=O)[C@@H]5C[C@@H]5[C@]4(C)[C@H]3CC[C@@]21C	inactive	inactive	inactive	inactive	inactive	inactive														
COCCCCC(=NOCCN)c1ccc(C(F)(F)F)cc1						inactive														
CCCCCN(C)CCC(O)(P(=O)(O)O)P(=O)(O)O	inactive	inactive	inactive	inactive	inactive	inactive	inactive	inactive	inactive	inactive	inactive	inactive	inactive	inactive	inactive	inactive	inactive	inactive	inactive	inactive
C[C@@H](O)[C@H]1C(=O)N2C(C(=O)O)=C(S[C@@H]3CN[C@H](C(=O)N(C)C)C3)[C@H](C)[C@H]12	inactive	inactive	inactive	inactive	inactive	inactive	inactive	inactive	inactive	inactive	inactive	inactive	inactive	inactive	inactive	inactive	inactive	inactive	inactive	inactive
CCN(CC)C(=O)c1ccc(O)c(OC)c1	inactive	inactive	inactive	inactive	inactive	inactive	inactive	inactive	inactive	inactive	inactive	inactive	inactive	inactive	inactive	inactive	inactive	inactive	inactive	inactive
O=C1Nc2ccc(Cl)cc2C(C#CC2CC2)(C(F)(F)F)O1 (stereo unspecified)	inactive	inactive	inactive	inactive	inactive	inactive		inactive	inactive	inactive	inactive	inactive		inactive	inactive	inactive	inactive		inactive	inactive
CC(=O)CCCCn1c(=O)c2c(ncn2C)n(C)c1=O	inactive	inactive	inactive	inactive	inactive	inactive	inactive	inactive	inactive	inactive	inactive	inactive	inactive	inactive	inactive	inactive	inactive	inactive	inactive	inactive
O=c1[nH]cnc2c1ncn2[C@H]1CC[C@@H](CO)O1	inactive	inactive	inactive	inactive		inactive	inactive	inactive	inactive	inactive		inactive	inactive	inactive	inactive	inactive	inactive	inactive	inactive	inactive
O=C(O)c1cc(-c2ccccc2)nc2ccccc12	inactive	inactive	inactive	inactive	inactive	inactive	inactive	inactive	inactive	inactive	inactive	inactive		inactive	inactive	inactive	inactive	inactive	inactive	inactive
CC(=O)N[C@@H](CS)C(=O)O	inactive	inactive	inactive	inactive	inactive	inactive	inactive	inactive	inactive	inactive	inactive	inactive	inactive	inactive	inactive	inactive	inactive	inactive	inactive	inactive
CC(=O)c1ccc(S(=O)(=O)NC(=O)NC2CCCCC2)cc1	inactive	inactive	inactive	inactive	inactive	inactive	inactive	inactive	inactive	inactive	inactive	inactive	inactive	inactive	inactive	inactive	inactive	inactive	inactive	inactive
CC/C(=C(\c1ccccc1)c1ccc(OCCN(C)C)cc1)c1ccccc1						inactive		11.2 µM (active)				inactive	inactive					inactive		
CCCNC(=O)NS(=O)(=O)c1ccc(Cl)cc1	inactive	inactive	inactive	inactive	inactive	inactive	inactive	inactive	inactive	inactive	inactive	inactive	inactive	inactive	inactive	inactive	inactive	inactive	inactive	inactive
Cc1cnc(C(=O)O)c[n+]1[O-]	inactive	inactive	inactive	inactive	inactive	inactive	inactive	inactive	inactive	inactive		inactive		inactive	inactive	inactive	inactive	inactive	inactive	inactive
CC1=C(/C=C/C(C)=C/C=C/C(C)=C/C(=O)Nc2ccc(O)cc2)C(C)(C)CCC1		7.94 µM (active)					10.7 µM (active)			inactive								13.5 µM (active)	15.1 µM (active)	
CCN(CC)CCNC(=O)c1ccc(N)cc1	inactive	inactive	inactive	inactive	inactive	inactive	inactive	inactive	inactive	inactive	inactive	inactive	inactive	inactive	inactive	inactive	inactive	inactive	inactive	inactive
NCCS	inactive	inactive	inactive	inactive	inactive	inactive	inactive	inactive	inactive	inactive	inactive	inactive	inactive	inactive	inactive	inactive	inactive	inactive	inactive	inactive

Compound	outcome (CP238)	Potency (CP247)	outcome (CP250)	outcome (CP252)	Potency (CP265)	outcome (CP315)	Potency (CP215)	Potency (CP217)	Potency (CP237)	outcome (CP256)	outcome (CP260)	outcome (CP262)	outcome (CP266)	outcome (CP268)	outcome (CP269)	outcome (CP286)	outcome (CP291)	Potency (CP297)	Potency (CP305)	outcome (CP325)
CC1(C)O[C@H]2C[C@@H]3[C@H]4CCC5=CC(=O)C=C[C@]5(C)[C@@]4(F)[C@@H](O)C[C@]3(C)[C@]2(C(=O)CO)O1	inactive	inactive	inactive	inactive	inactive	inactive	inactive	inactive	inactive	inactive	inactive	inactive		inactive	inactive	inactive	inactive		inactive	inactive
O=C(NCCN1CCOCC1)c1ccc(Cl)cc1	inactive	inactive	inactive	inactive	inactive	inactive	inactive	inactive	inactive	inactive	inactive	inactive	inactive	inactive	inactive	inactive	inactive	inactive	inactive	inactive
O=C1NC(=O)C(c2ccccc2)(c2ccccc2)N1	inactive	inactive	inactive	inactive	inactive		inactive	inactive	inactive	inactive	inactive	inactive	inactive	inactive	inactive	inactive	inactive	inactive	inactive	inactive
O=C1NCC2(CCN(CCc3ccccc3)CC2)O1	inactive	inactive	inactive	inactive	inactive	inactive	inactive	inactive	inactive	inactive		inactive	inactive	inactive	inactive	inactive	inactive	inactive	inactive	inactive
CCOC(=O)O[C@]1(C(=O)OCCl)CC[C@@H]2[C@H]3CCC4=CC(=O)C=C[C@]4(C)[C@@H]3[C@@H](O)C[C@@]21C	inactive	inactive	inactive	inactive	inactive	inactive		inactive	inactive	inactive	inactive	inactive		inactive	inactive	inactive	inactive	16.9 µM (active)		inactive
CN(C)CCC(c1ccccc1)c1ccccn1 (stereo unspecified)	inactive	inactive	inactive	inactive	12.6 µM (active)	inactive		inactive	inactive	inactive	inactive	inactive	inactive			inactive				inactive
NC(N)=Nc1nc(CSCC/C(N)=N/S(N)(=O)=O)cs1	inactive	inactive	inactive	inactive	inactive	inactive	inactive	inactive	inactive	inactive	inactive	inactive	inactive	inactive	inactive	inactive	inactive	inactive	inactive	inactive
CCN1CCC[C@H]1CNC(=O)c1cc(S(N)(=O)=O)ccc1OC	inactive	inactive	inactive	inactive	inactive	inactive	inactive	inactive	inactive	inactive	inactive	inactive	inactive	inactive	inactive	inactive	inactive	inactive	inactive	inactive
C[N+](C)(C)CCCCCC[N+](C)(C)C	inactive	inactive	inactive	inactive	inactive	inactive	inactive	inactive	inactive	inactive	inactive	inactive	inactive	inactive	inactive	inactive	inactive	inactive	inactive	inactive
O=C(O)Cc1cccc2ccccc12	inactive	inactive	inactive	inactive	inactive	inactive	inactive	inactive	inactive	inactive	inactive	inactive	inactive	inactive	inactive	inactive	inactive	inactive	inactive	inactive
COc1ccccc1N1CCN(CCCNc2cc(=O)n(C)c(=O)n2C)CC1	inactive	inactive	inactive	inactive	inactive	inactive	inactive	inactive	inactive	inactive	inactive	inactive	inactive	inactive	inactive	inactive	inactive	inactive	inactive	inactive
O=C(O)c1c(Cl)c(Cl)c(Cl)c(Cl)c1-c1c2cc(I)c(=O)c(I)c-2oc2c(I)c(O)c(I)cc12	inactive	inactive	inactive	inactive	inactive	inactive	inactive	inactive	inactive	inactive	inactive	inactive	inactive	inactive	inactive	inactive	inactive		inactive	inactive
Clc1ccc(Cn2c(CN3CCCC3)nc3ccccc32)cc1	inactive	inactive	inactive	inactive	inactive	inactive		inactive		inactive		inactive	inactive	inactive	inactive	inactive	inactive		inactive	inactive
Cc1cccc(C)c1OCC(C)N (stereo unspecified)	inactive	inactive	inactive	inactive		inactive	inactive	inactive	6.31 µM (active)	inactive	inactive	inactive				inactive				
COc1ccc(Cc2nccc3cc(OC)c(OC)cc23)cc1OC	inactive		inactive	inactive	inactive	inactive		inactive	inactive	inactive	inactive	inactive	inactive	inactive	inactive	inactive	inactive	inactive	inactive	inactive
CCN(CC)CCOC(=O)c1ccc(N)cc1	inactive	inactive	inactive	inactive	inactive	inactive	inactive	inactive	inactive	inactive	inactive	inactive	inactive	inactive	inactive	inactive	inactive	inactive	inactive	inactive
